Measurements reported in PubChem BioAssay (NCI).
The panel holds about 83,000 compounds, 20% with a hit somewhere; the sample as a whole holds those more often.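 Method: cells in 96-well plates; compound added at one concentration; 48 h incubation; percent growth measured; values under 10 scored active.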 Unmarked numbers belong to inactive results. Active and inactive are the calls of the source.

System: CCRF-CEM leukemia
Assay: NCI-60 one-dose screen, 48 h (100 = growth as untreated, 0 = no growth, -100 = all killed)
Settings: 10 µM unless noted

Compared with Nc1ccc(S(=O)(=O)Nc2ccnn2-c2ccccc2)cc1, O=S(=O)(Nc1cccc2cc(OS(=O)(=O)c3ccccc3)ccc12)c1ccccc1 is lower in growth: 107% for the first, 61.9% for the second.

First: O=C(CSc1nnc(-c2cc3c([nH]c4ccccc43)c(-c3cccc(O)c3)n2)n1-c1ccccc1)c1ccccc1
Second: CCn1c(SC)nnc1-c1cc2c([nH]c3ccccc32)c(-c2cccc(O)c2)n1
The growth of the first is higher: 30.9% for the first, 18.4% for the second.

Compared with O=C(Nc1cccc(-n2ccc3c(NC(=O)c4ccccc4)nccc32)c1)c1cc(N2CCOCC2)cc(C(F)(F)F)c1, O=C(Nc1ccc(-n2ccc3c(NC(=O)c4ccccc4)nccc32)cc1)c1cccc(C(F)(F)F)c1 is higher in growth: 13.5% for the first, 22.1% for the second.

Going from CCC1(C(N)=O)CC2C=CC1CC2 (stereo unspecified) to NC(=O)C1=C[C@H]2[C@H]3C=C[C@@]2(O)C(=O)O[C@@H]3O1, the growth falls from 127% to 26.9%.

First: [2H]c1nc(Nc2ncc(F)c(-c3cc(F)c4nc(C)n(C(C)C)c4c3)n2)c([2H])c([2H])c1CN1CCN(CC)CC1
Second: O=S(=O)(CCN1CCOCC1)Nc1cncc(-c2ccc3ncnc(Nc4ccc(F)c(Cl)c4)c3c2)c1
The growth of the first is lower: 27.2% for the first, 57.1% for the second.

Compared with O=C1c2ccccc2OC=C(c2ccccc2)N1CCCCN1CCCCC1, O=C1OC(N(Cc2ccc(Cl)cc2)c2ccccc2)c2ccccc21 (stereo unspecified) is higher in growth: 43.9% for the first, 92.2% for the second.

Going from COc1cc(CN(c2ccc(Cl)cc2)C2OC(=O)c3ccccc32)cc(OC)c1OC (stereo unspecified) to COc1ccccc1NC(=O)COc1ccc(/C=C2/Oc3cc4occc4c(OC)c3C2=O)cc1OC, the growth rises from 65.7% to 69.9%.

Compared with O=C(Nc1ccc(-n2ccc3c(NC(=O)c4ccccc4)ncnc32)cc1)Nc1cccc(Cl)c1Cl, O=C(Nc1ccc(-n2cc(-c3ccncc3)c(-c3ccc(O)c(Cl)c3)n2)cc1)Nc1cc(C(F)(F)F)cc(C(F)(F)F)c1 is higher in growth: 16.5% for the first, 55.8% for the second.

Going from CC1OC(n2c3ccccc3c3c4c(c5c6ccccc6[nH]c5c32)C(=O)N(CCN[C@@H]2CCC[C@H]2N)C4=O)CC(O)C1O (stereo partly specified) to O=C1C(Cl)=C(Nc2ccccc2)C(=O)C(Cl)=C1Nc1ccccc1, the growth rises from 13.2% to 103%.

First: O=S(c1ccccc1)c1ccc2nnnn2n1 (stereo unspecified)
Second: Cc1ccc2[nH]c3nc4cccnc4c(C)c3c2c1
The growth of the first is lower: 44.9% for the first, 85.9% for the second.

Compared with COc1ccc(Cn2cc3c(c2-c2cc(OC)c(OC)c(OC)c2)CCc2c(CO)noc2-3)cc1, COc1cc(Cn2cc3c(c2)-c2onc(CO)c2CC3)cc(OC)c1OC is higher in growth: 19.6% for the first, 91.3% for the second.

Going from COC1=C(OC)C(=O)C=CC1=O to COc1ccc(-c2ccc(NC(=O)Nc3ccc(Cl)c(C(F)(F)F)c3)c(C)n2)cc1, the growth falls from 46% to 29.9%.

Going from Nc1nc(-c2cc3c(cc2Cl)NC(=O)/C3=C/c2ccc(Cl)cc2)cs1 to O=C(NCCNc1nccc(-c2c(-c3cccc(O)c3)nc3sccn23)n1)Nc1cc(C(F)(F)F)cc(C(F)(F)F)c1, the growth rises from 19% to 39.1%.

C=CC(=O)Nc1cccc(Nc2nc(Nc3ccc(OCCOC(F)F)cc3)ncc2F)c1 showed a growth of 24.8%.

In the case of O=C(Nc1cccc(-n2ccc3c(NC(=O)c4ccccc4)nccc32)c1)Nc1cc(C(F)(F)F)cc(C(F)(F)F)c1, the growth is reported as -4.29% (active).
In the case of Nc1nccc2c1ccn2-c1cccc(NC(=O)c2ccc(N3CCOCC3)c(C(F)(F)F)c2)c1, the growth is reported as 7.34% (active).
In the case of COc1ccc(-c2nn(-c3ccc(NC(=O)Nc4cc(C(F)(F)F)cc(C(F)(F)F)c4)cc3)cc2-c2ccncc2)cc1Cl, the growth is reported as 9.25% (active).
For CN(C)CCS(=O)(=O)Nc1cc(-c2ccc3ncnc(Nc4ccc(F)c(Cl)c4)c3c2)cnc1Cl, the growth was 0.907% (active).
In the case of CNCCCOc1c(Br)cc(CCNC(=O)/C(Cc2cc(Br)c(OC)c(Br)c2)=N/O)cc1Br, the growth is reported as -9.15% (active).
In the case of O=C(Nc1cccc(-n2ccc3c(NC(=O)c4ccccc4)nccc32)c1)c1cccc(C(F)(F)F)c1, the growth is reported as 8.28% (active).
For CC(=O)c1cc2c(c(O)c1C)C(=O)C(=O)c1c(O)cccc1-2, the growth was 0.77% (active).
With O=C(Nc1ccc(-n2ccc3c(NC(=O)c4ccccc4)ncnc32)cc1)Nc1ccc(Cl)c(C(F)(F)F)c1 the growth was -14.5% (active).
With c1ccc(CNCCN(CCNCc2ccccn2)Cc2ccc3ccccc3c2)nc1 the growth was 6.8% (active).
